Screening results from PubChem.
Rows were chosen to be rich in hits. Some 1.7% of all compounds tested hit in one or more screens of this group.
hERG WT inh – blocks the wildtype human KCNH2 potassium channel; 340,000 tested, 0.37% active; U2OS, BacMam KCNH2, thallium flux FluxOr; stronger effect = lower value; AID 720551; Q12809; activity change, % at 1.84 µM;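 active means maximum activity change below -70%; inconclusive means maximum activity change between -70% and -50%; inactive means maximum activity change above -50%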
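U2OS cells were transduced with wild-type KCNH2 virus (2.03 x 10^8 / mL) for 4 h at room temperature, then cultured overnight at 37 C. Thallium flux was read with FluxOr dye. Rate constants were normalized to DMSO controls.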
Giardia killer – Giardia lamblia killing; Giardia lamblia trophozoite viability; activity change, % at 7.66 µM, hits read low; 340,000 tested, 0.15% active; in the data active means activity change below about -80%; inconclusive means between about -30% and that limit;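 further: parasites exposed to compound for two days anaerobically before the ATP read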
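Viability, read as ATP luminescence: trophozoites at 100 cells/well, compound added, 48 hrs anaerobic at 37 deg C, then 15-30 min room-temperature development before reading.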
FBPA coupling cs – coupling enzyme interference in Giardia aldolase counter-screen | coupling enzyme system counterscreen, AmpLite Red fluorescence | activity change, negative = inhibition, % at 58.2 µM, hits read low | 290,000 tested, 0.67% active; in the data active means activity change below about -30%
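Activity here indicates interference with the coupling reaction, not aldolase inhibition. Compounds at 57.5 uM final met coupling enzymes for 10 min at RT; substrate and AmpLite Red detection followed, with a 525/598 nm fluorescence read after 20 min.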
KCNH2 3.1 block – blocks the human KCNH2 3.1 channel isoform; U2OS KCNH2 3.1, thallium flux FluxOr; stronger effect = lower value; activity change, % (tested at about 1.8 µM); 340,000 tested, 0.95% active; AID 720553;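 active means maximum activity change below -70%; inconclusive means maximum activity change from -70% to -50%; inactive means maximum activity change above -50%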;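 further: thallium influx rate constant from kinetic fluorescence after stimulation buffer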
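Thallium flux via FluxOr fluorescence (Red40 quencher, 45 min loading) in U2OS cells virally expressing the KCNH2 3.1 isoform (1.77 x 10^8 /mL virus, overnight at 37 C). Rate constants from 2-min kinetic reads post-stimulation, normalised to positive and negative controls.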
USP1 inh – inhibitors of human USP1/UAF1 deubiquitinase | 390,000 tested, 0.23% active | recombinant USP1/UAF1, Ub-Rhodamine cleavage fluorescence | O94782 | Potency, µM (series often up to 57.1 µM), inactives show top-dose activity change, negative = inhibition, most hits filed as inhibitors; active means well fitted inhibition curve with a large enough effect; inconclusive means small, poorly fitted or top-dose-only effect; inactive means no such curve, though single readings can be large or run the other way; further: potency means the concentration at half of the fitted maximal effect; nearly all actives have a fitted effect of over 60% in size
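USP1/UAF1 complex (1 nM) preincubated 15 min at room temperature with compound, then Ub-Rho substrate (150 nM final) added. Kinetic fluorescence at 480/540 nm over 6 reads at 60 s intervals; 50 mM HEPES pH 7.8, 0.5 mM EDTA, 0.1 mg/ml BSA, 1 mM TCEP, 0.01% Tween-20.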
* hit, by the source's call; u = inconclusive; x = not tested or not shown. On the % scale 0 is the no-effect control and ±100 the full control effect.

SMILES	hERG WT inh	Giardia killer	FBPA coupling cs	KCNH2 3.1 block	USP1 inh
CCCCN(CC)CCNC(=O)Cn1cc2c(n1)-c1c(oc(C(=O)N3CCCC3)c1C)CC2	-1	6	-31*	11	u
CCOC(=O)c1ccc(NC(=O)c2c(NCc3sccc3C)sc3c2CCC(C)C3)cc1 (configuration not stated)	x	x	x	x	-9%
COC(=O)C1=C(C)NC(c2c(O)ccc3ccccc23)C(C(=O)OC)=C1C (configuration not stated)	8	-7	0	-85*	-10%
CCN(CC)CCOC(=O)CCc1cccc2ccccc12	-11	14	2	-7	-19%
COc1cccc(C2CC(=O)N3CN(c4ccccc4F)CSC3=C2C#N)c1 (configuration not stated)	-5	6	-10	-1	-22%
CN(C1=C(NC(=O)c2ccccc2)C(=O)c2ccccc2C1=O)C1CCS(=O)(=O)C1 (configuration not stated)	3	-21	-62*	-10	10µM*
CCOc1ccc(N2CC(c3nc4ccccc4n3CCC3CCCCC3)CC2=O)cc1 (configuration not stated)	x	x	x	x	-31%
CC(=O)N1CCc2cc(CNC(=O)Nc3ccccc3C(F)(F)F)ccc21	x	x	x	x	-1%
COc1ccc(Cl)cc1NC(=O)C(=O)NCc1ccc(Cl)cc1	x	x	x	x	-7%
Cc1cc(N2CCN(c3ccc(F)cc3)CC2)nc2cc(O)ccc12	u	2	3	-79*	u
CC1=Nc2cccc3cccc(c23)N1C	4	-6	-32*	2	2%
COc1ccc(C(=O)c2nccc3cc(OC)c(OC)cc23)cc1OC	12	3	x	-2	14µM*
Cc1cnc(C)c(N2CCN(Cc3cn(C)nc3-c3cccc(Cl)c3)CC2)n1	22	-8	-1	-115*	-20%
COc1ccc(C(=O)Nc2ccccc2C(N)=O)cc1	2	u	0	11	-3%
COc1cc2c(cc1OC)-c1cc3ccc4c(c3c[n+]1CC2)OCO4	0	-4	-44*	1	25µM*
CCN1CCN(Cc2c(O)ccc3c2O/C(=C\C=C\c2ccccc2OC)C3=O)CC1	1	-2	4	10	28µM*
CC(C)NC(=O)/C(C#N)=C\c1ccc(N(C)C)o1	8	-8	3	4	u
Cc1ccc(C)c(CSc2nnc(C)n3c2cc2sccc23)c1	x	x	x	x	3%
CC(=O)NC(Cc1ccccc1)C(=O)N1CCN(C(=O)c2cccs2)CC1 (configuration not stated)	5	-5	2	-94*	1%
CCOC(=O)NC(=O)CSc1nnc(C)s1	-1	-12	0	-79*	u
Cc1cc(C)c(S(=O)(=O)/N=C2\C=C(NS(=O)(=O)c3ccccc3)C(=O)c3ccccc32)c(C)c1	-10	14	-20	-8	u
CC1CCN(S(=O)(=O)c2ccc(NC(=O)CCNC(=O)c3ccc(Cl)cc3)cc2)CC1	2	2	x	-18	-16%
Cc1ccc(C(=O)Nc2c(C)nc3ccccn3c2=O)cc1C	x	x	x	x	-6%
Cc1ccc(NCc2ccccc2OCc2ccccc2F)cc1	3	-7	-6	-5	-9%
Cc1sc2nc(COC(=O)c3cccc(S(=O)(=O)N(C)c4ccccc4)c3)[nH]c(=O)c2c1C	-3	3	1	33	10%
SMILES	hERG WT inh	Giardia killer	FBPA coupling cs	KCNH2 3.1 block	USP1 inh
CC1(O)CC2C(CC1O)C2(C)C (configuration not stated)	x	x	-2	x	x
COc1cccc(-c2nc(SCC(=O)NCc3ccco3)c3c(=O)n(C)c(=O)n(C)c3n2)c1	x	x	x	x	10%
CC(Nc1nc(-c2ccncc2)nc2ccccc12)c1ccccc1 (configuration not stated)	-11	-5	0	-6	-13%
CCn1nc(-c2ccccc2C)nc2c(=O)n(C)c(=O)nc1-2	x	-93*	x	x	x
Cc1ccc(N2CCN(CC(O)COc3ccc([N+](=O)[O-])cc3)CC2)cc1 (configuration not stated)	-88*	17	2	-89*	-15%
COC(=O)C1C2C=CC3(CN(CC4CCCO4)C(=O)C13)O2 (configuration not stated)	-3	17	-79*	0	-13%
Cc1ccc2c(c1)c(=O)c1c3n2CCN(C(=O)CCl)C3CC1 (configuration not stated)	-29	-24	-42*	9	32µM*
CCOc1cc(N2CCOCC2)c(OCC)cc1NC(=O)Cc1ccc(OC)c(OC)c1	1	8	-41*	2	-15%
O=[N+]([O-])c1c(NCc2ccccc2)cc(N2CCc3ccccc3C2)c2nonc12	14	3	-40*	11	-13%
Cc1ccc(-n2c(C)cc(C(=O)COc3cccnc3[N+](=O)[O-])c2C)cc1	-4	u	-2	-5	-16%
COc1ccc(C(=S)N2CCOCC2)cc1OC(=O)c1cc(OC)c(OC)c(OC)c1	2	9	1	-79*	-9%
C[C@H](O)[C@@H]1C(=O)N2CCc3c([nH]c4ccccc34)[C@@H]2C[C@@H]1N(C)C(=O)NC1CCCCC1	-114*	x	x	-14	-1%
COc1ccc(NC(=O)C2CCCN(c3nnc(C)c4c(C)n(-c5ccccc5)nc34)C2)cc1Cl (configuration not stated)	x	x	x	x	-7%
CCOc1ccc(C=Nc2cccc3ncccc23)cc1	x	9	-42*	19	-20%
O=[N+]([O-])c1nn(-c2ccc3c(c2)OCCO3)n(O)c1=NCCC1=CCCCC1	6	-93*	-2	4	-18%
Cc1ccc(/C=C2/SC(=S)N(CCCC(=O)Nc3cc([N+](=O)[O-])ccc3O)C2=O)cc1	10	-9	x	-83*	-20%
O=C(Cc1ccc(NC(=O)N2CCCCc3ccccc32)cc1)NCc1ccccc1	x	x	x	x	-16%
CCN1C(=O)[C@@H]2[C@H]3C(=CC[C@H]2C1=O)C(=O)[C@H]1OC1[C@H]3O (some centres not stated)	x	x	0	x	x
Nc1nc(CN2CCN(C(c3ccccc3)c3ccccc3)CC2)nc(Nc2ccccc2)n1	-25	8	-1	-98*	-24%
COc1ccc(OC)c(C2CC(=O)N3CN(c4ccccc4F)CSC3=C2C#N)c1 (configuration not stated)	1	-24	-84*	0	-24%
COc1cc(CNc2ccc3[nH]c(=O)[nH]c3c2)ccc1OCC(=O)NC(C)(C)C	3	-4	-30*	4	-6%
C=C1CCC2C(CC2(C)C)C(=C)CC/C1=N/O (configuration not stated)	x	x	1	x	x
O=C(O)c1ccc(NS(=O)(=O)c2ccc3c(c2)C(=O)c2ccccc2C3=O)cc1	-3	-3	0	9	-17%
COc1ccc2nc(NC(=O)c3ccc([N+](=O)[O-])o3)sc2c1	-15	-97*	2	2	u
CCOc1ccc(C(N)=O)cc1OC	9	-4	0	-2	-17%
NC(=O)CC(NC(=O)c1ccc(Br)cc1)c1ccc(N2CCN(c3ccccc3)CC2)c([N+](=O)[O-])c1 (configuration not stated)	0	1	-1	5	-14%
Cc1nnc(N/N=C/c2ccco2)n1N	6	22	-42*	-13	-17%
Cc1cc(C)cc(NC(=O)CN2C(=O)c3ccccc3Sc3ncccc32)c1	x	x	x	x	-8%
COc1ccc2c(CNCc3ccco3)c(C(=O)O)n(Cc3ccc(F)cc3Cl)c2c1	x	x	x	x	13%
